MITF primary: MITF inhibitors, primary screen, biochemical, AlphaScreen, human; AlphaScreen MITF homodimerization, bead proximity signal; inhibition, % at 2.6 µM; 650,000 compounds, 0.91% hits; AID 1259374, 2018; in the data active means inhibition above about 50%;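 further: 0% = vehicle wells with protein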
GPR151 ag: activators of human GPR151, primary screen, cell-based, PathHunter beta-arrestin, luminescence | G-protein coupled receptor 151 (Homo sapiens), Q8TDV0 | PathHunter beta-arrestin GPR151 cells | activation, % at 11.2 µM | 650,000 compounds, 1% hits; in the data active means activation above about 4.9%;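 further: 0% = median of compound wells and 100% = cells with positive control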
TEAD-YAP inh: TEAD-YAP interaction inhibition, primary screen, TEAD-YAP interaction inhibitor project, luminescence, HEK-TIYL cells; 640,000 compounds, 1.4% hits; TEAD-Gal4/YAP UAS-luciferase luminescence; AID 1259422, 2018; inhibition, % at 9.12 µM; in the data active means inhibition above about 32%;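 further: 0% = median of test compound wells and 100% = reference inhibitor wells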
FBW7 act: FBW7 E3 ligase activators, primary screen, biochemical, AlphaScreen, human. F-box/WD repeat-containing protein 7 (Homo sapiens), Q969H0. AlphaScreen FBW7–phospho-cyclin E peptide binding, activator screen. normalized activity (activation), % at 26.1 µM. 650,000 compounds, 0.13% hits; in the data active means normalized activity above about 1.9%;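 further: purified mutant Fbw7 with reduced substrate affinity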
Target sequence (Q969H0 whole entry, looked up): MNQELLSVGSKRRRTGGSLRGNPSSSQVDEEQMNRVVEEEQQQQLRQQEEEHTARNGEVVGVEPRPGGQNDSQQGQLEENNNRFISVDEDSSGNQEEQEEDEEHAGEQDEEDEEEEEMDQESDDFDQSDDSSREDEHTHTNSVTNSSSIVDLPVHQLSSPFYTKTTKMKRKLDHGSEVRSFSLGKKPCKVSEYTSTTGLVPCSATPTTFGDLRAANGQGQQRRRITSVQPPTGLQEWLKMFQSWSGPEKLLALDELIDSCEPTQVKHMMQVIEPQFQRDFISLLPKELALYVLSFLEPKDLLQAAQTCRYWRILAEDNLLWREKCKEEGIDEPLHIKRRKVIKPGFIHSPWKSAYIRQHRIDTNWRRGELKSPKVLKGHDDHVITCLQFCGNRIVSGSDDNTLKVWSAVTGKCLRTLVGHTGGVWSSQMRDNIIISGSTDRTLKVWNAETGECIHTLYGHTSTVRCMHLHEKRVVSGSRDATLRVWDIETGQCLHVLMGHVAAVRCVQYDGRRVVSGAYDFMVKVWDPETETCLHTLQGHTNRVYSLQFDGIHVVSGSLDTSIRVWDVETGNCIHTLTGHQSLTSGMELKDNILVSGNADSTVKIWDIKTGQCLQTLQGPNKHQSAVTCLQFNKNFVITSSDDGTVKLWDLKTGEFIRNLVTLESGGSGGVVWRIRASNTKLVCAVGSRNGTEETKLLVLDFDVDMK
GPR151 conf act: GPR151 activators, triplicate retest, confirmation, cell-based, PathHunter beta-arrestin, luminescence; shares compounds with GPR151 ag; GPR151 PathHunter beta-arrestin cells, 90 min; % of EA-reagent control over plate median; activation, % at 11.2 µM; 6,700 tested, under 10 active; AID 1508609, 2020;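 active means mean percent activation across replicates above the confirmation screen cutoff of 4.91%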
GPR119 ag: GPR119 activators in beta-arrestin cells, counter-screen for GPR151 activator project, cell-based, PathHunter beta-arrestin, luminescence, triplicate. shares compounds with GPR151 ag. activation, % at 11.2 µM. 6,700 compounds, 0.3% hits. 90 min; 0 = compound-well median, 100 = enzyme-acceptor control;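 active means mean percent activation in the counterscreen above 29.09%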;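 further: counterscreen on off-target GPR119 to flag nonselective hits from the GPR151 activator screen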
Starred values were filed as active, the others as inactive; / = not tested or not shown. Hits are enriched below; roughly 3.4% of the tested compounds scored in any of these assays.

SMILES	MITF primary	GPR151 ag	TEAD-YAP inh	FBW7 act	GPR151 conf act	GPR119 ag
Cc1c(C#N)c2nc3c(c(-c4ccccc4)c2n1-c1ccccc1)CCCC3	-1	6.1*	6	0	0	-8
O=C(CNc1cccc2ccccc12)N/N=C/c1ccccc1O	10	1	12	0	/	/
Cc1ccccc1-n1nc2c(c1NC(=O)c1ccc(Br)cc1)CSC2	7	0	7	0	/	/
COc1cc(C(=S)N2CCCCC2)ccc1OCc1ccccc1	-1	0	-25	-1	/	/
CCOC(=O)c1cnc2cc(C(F)(F)F)ccc2c1Nc1cc(OC)ccc1OC	0	4.9*	6	0	-1	9
COc1ccc(N2CCN(C(=O)c3cc(S(=O)(=O)N4CCOCC4)ccc3F)CC2)cc1	-3	-1	1	0	/	/
CC(C)C1=CC(=Nc2ccc(S(N)(=O)=O)cc2)C=C(C(C)C)C1=O	4	14*	8	0	1	9
CCOc1ccc(/C=N/NC(=O)C(=O)NC2CC2)cc1	19	5.7*	-1	0	1	4
Cc1ccc2c(c1)CN(CCC(=O)NCCCn1nnc3ccccc31)CC(C)O2 (centres undefined)	21	4	-9	1	/	/
C[n+]1cccc(/C(=N/O)c2ccccc2)c1	21	-1	2	0	/	/
CCOC(=O)c1sc(-c2ccccc2)cc1NC(=S)NC(=O)CN1C(=O)CCC1=O	6	7.7*	-3	0	1	7
CCS(=O)(=O)N1CCN(S(=O)(=O)c2ccccc2[N+](=O)[O-])CC1	4	2	9	0	/	/
N#C/C(=C/c1ccc(-c2ccc(S(N)(=O)=O)cc2)o1)C(=O)Nc1ccc(Cl)cc1	-10	1	7	0	/	/
CCOC(=O)c1ccc2ncc(C(=O)OCC)c(Nc3ccc(C)cc3C)c2c1	6	-1	-5	0	/	/
O=C(NCc1nc2ccccc2[nH]1)c1ccc2nc(Nc3ccc4ncccc4c3)sc2c1	5	6.3*	-22	0	1	-3
Cc1cc(C(=O)COC(=O)c2ccc(O)cc2O)c(C)n1-c1ccc2c(c1)OCO2	-1	5.3*	2	0	0	1
O=C(c1csc(-c2cc3ccccc3[nH]2)n1)N1CCOCC1	13	-1	-16	0	/	/
CC(C)CCN1C(=O)CC(NNC(=O)c2ccc(F)cc2)C1=O (centres undefined)	0	5.7*	-8	0	1	2
O=C(NCCN1CCOCC1)C1CCN(c2ccc(NCc3cccnc3)nn2)CC1	4	6.1*	9	0	0	4
NCCNC(=O)c1ccc(/C=N/O)nc1	12	0	8	0	/	/
Clc1ccc(OCCn2cncn2)cc1	-18	6.4*	-5	0	-1	-7
Cc1ccc(-c2nnc(Sc3cc(C(C)(C)C)c(O)c(C(C)(C)C)c3)c3ccccc23)cc1	11	0	-3	0	/	/
Nc1ccc2nc(SCC(=O)c3ccc(Cl)cc3)sc2c1	14	6.6*	-4	0	0	-2
C[C@@H]1CN(c2nncc(-c3cccc(C(F)(F)F)c3)n2)C[C@H](C)O1	13	-1	0	0	/	/
Cc1ccc(C(=O)CSc2nnc3[nH]c(=O)c(C)nn23)cc1C	15	-1	0	0	/	/
O=C(Nc1ccc(S(=O)(=O)N2CCCCC2c2cccnc2)cc1)c1ccccc1 (centres undefined)	-2	0	8	0	/	/
COc1ccc(CN(Cc2cc3cccc(C)c3n3nnnc23)C(=O)C2CC2)cc1	6	1	7	0	/	/

Compound activity as filed in PubChem.
